Values joined by “and” are separate entries in the source; they are usually repeats but may differ in a detail not shown here. Identical values can stand only once. Inconclusive results are not listed. Values without a mark were called inactive. Active and inactive are the calls of the source. Calls come from the whole dose curve; as a rule, active = well fitted curve in the direction sought with a large enough effect; inconclusive = small, poorly fitted or top-dose-only effect, or another doubt; inactive = no such curve, though single readings can be large; an effect the other way counts as inactive or inconclusive.
Test: qHTS of pediatric cancer cell lines to identify multiple opportunities for drug repurposing: Confirmatory screen for MG 63 (6-TG R) cells (AID 1347119); note: nearly all actives have a fitted effect of over 55% in size;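 for activity change, negative = cytotoxicity: plate controls were DMSO neutral control for no effect and bortezomib for full effect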
Conditions: MG-63 (6-TG resistant) osteosarcoma viability; series mostly up to 45.9 µM; activity change, negative = cytotoxicity: at the top concentration
Summary of the method: (§1)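 Cells (500-1,000/well) in growth media were settled 5 h at 37 degrees C, then given compounds for 48 h. Viability was read as CellTiter-Glo luminescence. Primary runs used MIPE at 11 points (0.78 nM-46 µM) and NPC at 8 points (0.59 nM-46 µM); follow-ups used 11 points.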
Potency is the fitted concentration of half-maximal effect.

| SMILES | activity change, negative = cytotoxicity [%] | Potency |
| --- | --- | --- |
| CC(C)NCC(O)c1ccc(NS(C)(=O)=O)cc1 (centres undefined) | 7.34 |  |
| COC(=O)Nc1nc2ccc(Sc3ccccc3)cc2[nH]1 |  | 928 nM (active) |
| COc1cc2c(Nc3ccc(Br)cc3F)ncnc2cc1OCC1CCN(C)CC1 | -27.2 |  |
| CCCCOc1ccc(CC(=O)NO)cc1 | -5.72 |  |
| CC(C)(C)C(=O)OCOP(=O)(COCCn1cnc2c(N)ncnc21)OCOC(=O)C(C)(C)C |  | 5220 nM (active) |
| O=S(=O)(O)CCS |  | 5220 nM (active) |
| CC(C)(C#N)c1cc(Cn2cncn2)cc(C(C)(C)C#N)c1 | 9.03 |  |
| COc1cc([C@@H]2c3cc4c(cc3[C@H](O)[C@H]3COC(=O)[C@H]23)OCO4)cc(OC)c1OC |  | 32.9 nM (active) |
| Nc1nc(F)nc2c1ncn2[C@@H]1O[C@H](CO)[C@@H](O)[C@@H]1O |  | 737 nM (active) and 827 nM (active) |
| Nc1nc(N)nc(-c2cc(Cl)ccc2Cl)n1 | 9.23 |  |
| COC(=O)Nc1nc2ccc(S(=O)c3ccccc3)cc2[nH]1 (centres undefined) |  | 1310 nM (active) |
| CCOC(=O)[C@H](CCc1ccccc1)N[C@H]1CS[C@H](c2cccs2)CN(CC(=O)O)C1=O | -20.9 |  |
| CC(C)C[C@H](NC(=O)[C@H](CCc1ccccc1)NC(=O)CN1CCOCC1)C(=O)N[C@@H](Cc1ccccc1)C(=O)N[C@@H](CC(C)C)C(=O)[C@@]1(C)CO1 |  | 65.7 nM (active) |
| O=NN(CCCl)C(=O)NC1CCCCC1 | 5.52 |  |
| Nc1[nH]c(=O)ncc1F | 13.5 |  |

Test: qHTS of pediatric cancer cell lines to identify multiple opportunities for drug repurposing: Confirmatory screen for control Hh wild type fibroblast cells (AID 1347121); note: nearly all actives have a fitted effect of over 70% in size;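 for activity, negative = cytotoxic: plate controls were DMSO for no effect and bortezomib for full effect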
Conditions: viability qHTS; series mostly up to 45.9 µM; activity, negative = cytotoxic: at the top concentration
Summary of the method: as §1

| SMILES | activity, negative = cytotoxic [%] | Potency |
| --- | --- | --- |
| COc1ccc(-c2ccc3cc(C(=O)O)ccc3c2)cc1C12CC3CC(CC(C3)C1)C2 | 0.463 |  |
| CC(C)NCC(O)c1ccc(NS(C)(=O)=O)cc1 (centres undefined) | 2.79 |  |
| COc1cc2c(Nc3ccc(Br)cc3F)ncnc2cc1OCC1CCN(C)CC1 | 8.07 |  |
| CCCCOc1ccc(CC(=O)NO)cc1 | 0.0997 |  |
| CC(C)(C#N)c1cc(Cn2cncn2)cc(C(C)(C)C#N)c1 | 6.98 |  |
| COc1cc([C@@H]2c3cc4c(cc3[C@H](O)[C@H]3COC(=O)[C@H]23)OCO4)cc(OC)c1OC | -2.62 |  |
| CCOC(=O)c1ccc(C#Cc2ccc3c(c2)C(C)(C)CCS3)nc1 | 3.46 |  |
| Nc1nc(F)nc2c1ncn2[C@@H]1O[C@H](CO)[C@@H](O)[C@@H]1O | 5.29 |  |
| Nc1nc(N)nc(-c2cc(Cl)ccc2Cl)n1 | 2.06 |  |
| NC(=O)c1cccnc1 | 6.3 |  |
| COC(=O)Nc1nc2ccc(S(=O)c3ccccc3)cc2[nH]1 (centres undefined) | -20.2 |  |
| CCOC(=O)[C@H](CCc1ccccc1)N[C@H]1CS[C@H](c2cccs2)CN(CC(=O)O)C1=O | 7.9 |  |
| CC(C)C[C@H](NC(=O)[C@H](CCc1ccccc1)NC(=O)CN1CCOCC1)C(=O)N[C@@H](Cc1ccccc1)C(=O)N[C@@H](CC(C)C)C(=O)[C@@]1(C)CO1 |  | 737 nM (active) |
| COc1nc(N)nc2c1ncn2[C@@H]1O[C@H](CO)[C@@H](O)[C@@H]1O | 3.7 |  |
| CC(C(=O)O)c1ccc2c(c1)CC(=O)c1ccccc1S2 (centres undefined) | 0.178 |  |
| C[C@@H]1C[C@H]2[C@@H]3CCC4=CC(=O)C=C[C@]4(C)[C@@]3(Cl)[C@@H](O)C[C@]2(C)[C@@]1(OC(=O)c1ccco1)C(=O)CCl | -19.9 |  |
| O=NN(CCCl)C(=O)NC1CCCCC1 | -1.59 |  |
| Nc1[nH]c(=O)ncc1F | 2.75 |  |
| COc1ccc(C(=O)CC(=O)c2ccc(C(C)(C)C)cc2)cc1 | 2.29 |  |
| Cc1cccc(N(C)C(=S)Oc2ccc3ccccc3c2)c1 | -18.3 |  |

Test: qHTS of pediatric cancer cell lines to identify multiple opportunities for drug repurposing: Confirmatory screen for U-2 OS cells (AID 1347122); note: nearly all actives have a fitted effect of over 65% in size;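 for activity change, negative = cytotoxicity: plate controls were DMSO for no effect and bortezomib for full effect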
Conditions: U-2 OS osteosarcoma cell viability; series mostly up to 45.9 µM; activity change, negative = cytotoxicity: at the top concentration
Summary of the method: as §1

| SMILES | Potency | outcome | activity change, negative = cytotoxicity [%] |
| --- | --- | --- | --- |
| COc1ccc(-c2ccc3cc(C(=O)O)ccc3c2)cc1C12CC3CC(CC(C3)C1)C2 | 82.7 nM (active) |  |  |
| CC(C)NCC(O)c1ccc(NS(C)(=O)=O)cc1 (centres undefined) |  | inactive |  |
| COC(=O)Nc1nc2ccc(Sc3ccccc3)cc2[nH]1 | 3690 nM (active) |  |  |
| COc1cc2c(Nc3ccc(Br)cc3F)ncnc2cc1OCC1CCN(C)CC1 |  |  | -24.1 |
| CCCCOc1ccc(CC(=O)NO)cc1 |  |  | -12.3 |
| CC(C)(C)C(=O)OCOP(=O)(COCCn1cnc2c(N)ncnc21)OCOC(=O)C(C)(C)C |  |  | -13.4 |
| O=S(=O)(O)CCS |  |  | 12.3 |
| CC(C)(C#N)c1cc(Cn2cncn2)cc(C(C)(C)C#N)c1 |  |  | 15.3 |
| COc1cc([C@@H]2c3cc4c(cc3[C@H](O)[C@H]3COC(=O)[C@H]23)OCO4)cc(OC)c1OC | 73.7 nM (active) |  |  |
| Nc1nc(F)nc2c1ncn2[C@@H]1O[C@H](CO)[C@@H](O)[C@@H]1O | 1470 nM (active) |  |  |
| NC(=O)c1cccnc1 |  |  | 8.58 |
| COC(=O)Nc1nc2ccc(S(=O)c3ccccc3)cc2[nH]1 (centres undefined) | 2930 nM (active) |  |  |
| CCOC(=O)[C@H](CCc1ccccc1)N[C@H]1CS[C@H](c2cccs2)CN(CC(=O)O)C1=O |  | inactive |  |
| COc1nc(N)nc2c1ncn2[C@@H]1O[C@H](CO)[C@@H](O)[C@@H]1O |  | inactive |  |
| CC(C(=O)O)c1ccc2c(c1)CC(=O)c1ccccc1S2 (centres undefined) |  |  | 9.9 |
| C[C@@H]1C[C@H]2[C@@H]3CCC4=CC(=O)C=C[C@]4(C)[C@@]3(Cl)[C@@H](O)C[C@]2(C)[C@@]1(OC(=O)c1ccco1)C(=O)CCl | 3290 nM (active) |  |  |
| O=NN(CCCl)C(=O)NC1CCCCC1 |  |  | 16.3 |
| Nc1[nH]c(=O)ncc1F |  |  | 66.7 |
| COc1ccc(C(=O)CC(=O)c2ccc(C(C)(C)C)cc2)cc1 |  |  | 9.45 |

— PubChem BioAssay (NCATS)
